Assay results reported in PubChem BioAssay AID720650 (Broad Institute, 2013).
Unmarked numbers belong to inactive results. Activity calls are given as the source filed them. The rule behind the calls is not given here.

test: C difficile toxins, biochemical counterscreen, UDPG substrate absence, confirmatory dose response (AID 720650); conditions: series mostly up to 19.5 µM; activity change, negative = inhibition: at the top concentration

Compound	AC50	activity change, negative = inhibition [%]
Cc1cc(O)ccc1N=Cc1c(C(F)(F)F)[nH][nH]c1=O	10.9 µM (active)	
O=C(CNS(=O)(=O)c1ccccc1)N/N=C/c1ccc(O)cc1	14.9 µM (active)	
Nc1nc(CCOc2ccc(F)cc2)cs1		-9.71
Cc1ccc(C)c2nc(Cl)c(C3NC(=O)c4ccccc4N3)cc12 (stereo unspecified)		-4.37
Nc1ncc(S(=O)(=O)c2ccc([N+](=O)[O-])cc2)s1		-5.28
CNC(=O)C[C@H]1CC[C@@H]2[C@@H](COc3ccc(NC(=O)c4cccc(OC)c4)cc3C(=O)N2C)O1		-18.7
COc1cc(OC)cc(C(=O)NNC(=O)CN2C(=O)NC(C)(c3ccc(C)cc3)C2=O)c1 (stereo unspecified)		-2.29
C[C@H](CO)N1C[C@H](C)[C@H](CN(C)Cc2ccc(Oc3ccccc3)cc2)Oc2cc(-c3ccncc3)ccc2S1(=O)=O		-5.93
O=C(Cc1coc2cc(O)ccc12)NNC(=O)c1cccs1	> 39 µM	
Cc1cc(-c2ccc(NS(=O)(=O)c3ccccc3)c(C)c2)ccc1NS(=O)(=O)c1ccccc1		-6.17
CC(C)OC(=O)C(=O)NNc1ccccc1	1.35 µM (active)	
CC(N)C(=O)NC(C(=O)N1CCCC1C(=O)NC(c1ccccc1)c1ccccc1)C(C)C (stereo unspecified)		-13.4
CCOc1ccccc1/C=C/c1onc(C)c1S(=O)(=O)N1CCC(C(=O)NC)CC1		-10.6
Cc1onc(-c2ccccc2Cl)c1C(=O)Nc1cnn(Cc2ccccc2)c1		-8.22
COc1cc(/C(C)=N/NC(=O)CSc2nnc(C)s2)ccc1O		3.12
Oc1ccc(-c2nc3cnccn3c2Nc2ccc3c(c2)OCCO3)cc1		-2.26
